Results as given in PubChem BioAssay (NCATS).
Inconclusive results are not listed. Active and inactive are the calls of the source. Unless noted, calls come from the whole dose curve; as a rule, active = well fitted cell-killing curve with a large enough effect; inconclusive = small, poorly fitted or top-dose-only effect, or effect the other way; inactive = no such curve, though single readings can be large or run the other way.

Tests used:
[1] = Quantitative High-Throughput drug screen in 47 multiple myeloma cell lines against the NCATS MIPE library collection: PE2_PLB cell viability assay (AID 1919869); note: nearly all actives have a fitted effect of over 35% in size; note: potency is the fitted concentration of half-maximal effect
Outline: (§1)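 MIPE 4.0 approved/investigational drugs; 500 cells/well; 48 h 37 °C humidified 5% CO2; CTG luminescence readout; DMSO = 100%, media = 0% viability.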

[2] = Quantitative High-Throughput drug screen in 47 multiple myeloma cell lines against the NCATS MIPE library collection: PCM6_Riken cell viability assay (AID 1919870); note: nearly all actives have a fitted effect of over 30% in size; note: potency is the fitted concentration of half-maximal effect
Outline: as §1

[3] = Quantitative High-Throughput drug screen in 47 multiple myeloma cell lines against the NCATS MIPE library collection: OPM2_DSMZ cell viability assay (AID 1919872); note: nearly all actives have a fitted effect of over 30% in size; note: potency is the fitted concentration of half-maximal effect
Outline: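 Luminescent ATP measurement with CellTiter-Glo gives viability, scaled between DMSO-only wells (100%) and media-only wells (0%). Cells, 500 per well, faced library compounds for 48 hours at 37C.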

[4] = Quantitative High-Throughput drug screen in 47 multiple myeloma cell lines against the NCATS MIPE library collection: KMS11_JCRBsus cell viability assay (AID 1919873); note: nearly all actives have a fitted effect of over 50% in size; note: potency is the fitted concentration of half-maximal effect
Outline: as §1

[5] = Quantitative High-Throughput drug screen in 47 multiple myeloma cell lines against the NCATS MIPE library collection: KMS28BM_JCRB cell viability assay (AID 1919874); note: nearly all actives have a fitted effect of over 35% in size; note: potency is the fitted concentration of half-maximal effect
Outline: as §1

[6] = qHTS drug screen for cell cycle checkpoint inhibitors in PARPi-resistant BRCA-mutant ovarian cancer cell lines. (AID 1963452; calls by dose curve; note: potency is the fitted concentration of half-maximal effect); details: PEO1/OlaR viability, CellTiter-Glo luminescence, 96 h; for Z-AUC: stronger effect = lower value
Outline: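 PEO1, PEO4 and PEO1/OlaR ovarian cancer cells, 600 per well, exposed 96 h at 37C to a dilution series. Viability read by CellTiter-Glo luminescence, normalized to DMSO and empty wells; activity summarized as Z-AUC.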

[7] = qHTS for identification of novel therapeutic agents for treatment of microphthalmiaassociated transcription factor (MiT) renal cell carcinoma (RCC) (AID 1963991); details: CellTiter-Glo, 48 h, stronger effect = lower value
Outline: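 Curves over 11 concentrations were fitted to CellTiter-Glo luminescence, scaled between empty wells (0%) and DMSO (100%) viability. Cells were UOK109, UOK124 and UOK145 TFE3-fusion RCC lines at 500/well, exposed 48 hours at 37 C.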

[8] = Quantitative High-Throughput drug screen in 47 multiple myeloma cell lines against the NCATS MIPE library collection: RPMI8226_ATCC cell viability assay (AID 1919871); note: nearly all actives have a fitted effect of over 30% in size; note: potency is the fitted concentration of half-maximal effect
Outline: as §1

[9] = measured here: PEO1 parental Z-AUC
[10] = TFE3-RCC UOK109 viability, measured here: UOK109 Z-AUC
[11] = TFE3-RCC viability, measured here: UOK124 Z-AUC
[12] = TFE3-RCC viability, measured here: UOK145 Z-AUC

| Compound | Potency [1] | Potency [2] | Potency [3] | Potency [4] | Potency [5] | Z-AUC [6] | Z-AUC [6, 9] | Z-AUC ([6]; measured here: PEO4 Z-AUC) | z-score [7, 10] | z-score [7, 11] | z-score [7, 12] | Potency [8] | Potency [6] |
| --- | --- | --- | --- | --- | --- | --- | --- | --- | --- | --- | --- | --- | --- |
| CN(CCOc1ccc(CC2SC(=O)NC2=O)cc1)c1ccccn1 (stereo unspecified) | inactive | inactive | inactive | inactive | inactive | 0.844 (inactive) | 0.498 | 0.826 | 1.36 | 0.588 | 0.764 | – | – |
| CC(C)Cn1cnc2c(N)nc3ccccc3c21 | inactive | – | inactive | – | – | -0.974 (inactive) | -0.536 | -1.36 | – | – | – | – | – |
| O=c1oc2c(O)c(O)cc3c(=O)oc4c(O)c(O)cc1c4c23 | inactive | inactive | inactive | inactive | – | 0.559 (inactive) | 0.754 | 0.513 | 1.02 | 0.807 | 0.717 | – | – |
| CCC(=O)O[C@]1(C(=O)SCF)[C@H](C)C[C@H]2[C@@H]3C[C@H](F)C4=CC(=O)C=C[C@]4(C)[C@@]3(F)[C@@H](O)C[C@@]21C | inactive | – | – | inactive | – | -1.29 (inactive) | -0.0288 | -0.807 | – | – | – | 1.9 nM (active) | – |
| O=NN(CCCl)C(=O)NC1CCCCC1 | inactive | inactive | – | inactive | inactive | 0.23 (inactive) | 1.4 | 1.4 | 0.385 | 1.51 | 1.28 | – | – |
| CNNCc1ccc(C(=O)NC(C)C)cc1 | inactive | inactive | 8330 nM (active) | – | inactive | 1.13 (inactive) | 0.747 | 1.05 | – | – | – | – | – |
| COc1cc([C@@H]2c3cc4c(cc3[C@H](O)[C@H]3COC(=O)[C@H]23)OCO4)cc(OC)c1OC | inactive | inactive | inactive | inactive | – | – | -1.81 | -1.94 | – | – | – | – | 17.4 nM (active) |
| COC(=O)Nc1nc2ccc(Sc3ccccc3)cc2[nH]1 | 1180 nM (active) | – | 3320 nM (active) | 935 nM (active) | 935 nM (active) | -0.927 (inactive) | -0.935 | -0.94 | – | – | – | 5260 nM (active) | – |
| CCOC(=O)c1ccc(C#Cc2ccc3c(c2)C(C)(C)CCS3)nc1 | inactive | – | inactive | – | inactive | 1.4 (inactive) | 1.62 | 1.15 | 0.0377 | 0.696 | 0.0993 | inactive | – |
| Cc1nnc(NS(=O)(=O)c2ccc(N)cc2)s1 | inactive | 1180 nM (active) | – | 9350 nM (active) | 4180 nM (active) | 1.31 (inactive) | 0.997 | 1.46 | – | – | – | – | – |
